The structures appear in SMILES notation. This is part of a sample that, as a whole, favours compounds with a hit. Of some 83,000 tested, about 20% had one in any assay.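 Results are percent growth after 48 hours of single-concentration exposure. 100 means growth as in untreated cells, lower positive values show inhibition; negative values down to -100 show cell death.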 Values without a mark were called inactive. Active and inactive are the calls of the source. How the source made its calls: active means growth percent below 10; inactive means the rest.

For this assay, the system named is MDA-MB-468 breast. Kind of assay: NCI-60 one-dose screen, 48 h (100 = growth as untreated, 0 = no growth, -100 = all killed). The settings on record: 10 µM unless noted.
As to `O=C1/C(=C\c2cn(-c3ccccc3)nc2-c2ccc(-c3cccs3)cc2)CCc2ccccc21`, the growth is 36.1%. The value for `Fc1ccc(NC(c2ccc(F)cc2)C2CCN(CCCCc3ccccc3)CC2)cc1` (stereo not drawn) was 7.21% (active); that for `CN1CCN(C(=S)SCCCCOc2cc(=O)oc3ccccc23)CC1` was 56.3%.

(Values after PubChem BioAssay (NCI).)
